Screening data deposited in PubChem BioAssay by National Center for Advancing Translational Sciences (NCATS).
A549 viability = Nrf2 qHTS screen for inhibitors: counterscreen for cytotoxicity. Potency, µM (top dose mostly 46 µM), for the others: at the top dose activity change, negative = cytotoxicity, hits mostly inhibitors. A549 ARE-Fluc cells, CellTiter-Fluor viability, 18-24 h. AID 504648, 2011. hit rate 0.16% among 390,000; note: potency is the fitted concentration of half-maximal effect; % is set by controls: 0 for no effect and ±100 for the full control effect
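Cytotoxicity counterscreen: CellTiter-Fluor fluorescence was measured in A549 ARE_Fluc cells after 18-24 h of compound exposure in a concentration series. The subsequent BugLite luminescent read reports ARE-luciferase activity.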
Nrf2 block = Nrf2 qHTS screen for inhibitors. A549 ARE-Fluc reporter, luciferase luminescence, 18-24 h. Potency, µM (highest dose often 46 µM), without a hit: at the highest dose activity change, negative = inhibition, most hits filed as inhibitors. hit rate 2.1% among 360,000; note: potency is the fitted concentration of half-maximal effect; % is set by controls: 0 for no effect and ±100 for the full control effect; nearly all actives have a fitted effect of over 60% in size
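Concentration-response testing used A549 ARE_Fluc cells at 5000 cells/well. Following an 18-24 h compound incubation, viability was read by fluorescence (Ex 405/Em 525) and luciferase output by luminescence.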
IL2 activator = qHTS of IL-2 Activators; IL-2 activation reporter assay, cell-based qHTS; stimulated with anti-CD3/CD4/CD28 beads; in transgenic mouse T cells; activation, % (series mostly up to about 46 µM); hit rate 0.065% among 360,000; AID 652025, 2013; in the data active = activation above about 50%; inconclusive = mostly about 30% to 49%; note: 0% is about no effect
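Screening format: compound pinned onto unstimulated transgenic mouse T cells, 60 min incubation, then anti-CD3/anti-CD4/anti-CD28 bead stimulation for 18 hours at 37 degrees C, followed by EGFP and DsRed detection.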
BRCA1 expr act = qHTS Assay to Identify Small Molecule Activators of BRCA1 Expression. hit rate 1.1% among 380,000. Potency, µM (doses to about 46.1 µM), inactives show at the highest dose activation, most hits filed as activators. MCF7-BRCA1-FFLuc reporter, luminescence, 48 h; response scale: scaled: vehicle 0%, 10 µM genistein 100%; note: potency is the fitted concentration of half-maximal effect; nearly all actives have a fitted effect of over 80% in size
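Compounds are tested at multiple concentrations on MCF7 BRCA1-luciferase reporter cells seeded at 2000 per well; after 48 h, a single luminescence end-point is taken and curves fitted to the normalized data.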
Nrf2 ARE act = qHTS of Nrf2 Activators; AREc32 ARE-luciferase reporter (MCF7-derived line), luminescence, 24 h; Potency, µM (titrated, usually from 46.1 µM), for inactives: at the highest dose activation, usual class: activators; hit rate 0.31% among 410,000; note: potency is the fitted concentration of half-maximal effect; % of control where 0% means no effect; nearly all actives have a fitted effect of over 65% in size
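AREc32 cells carrying an ARE-driven firefly luciferase reporter were seeded at 1000 cells/well in OPTI-MEM with 5% FBS, then exposed to compound for 24 hr at 37 deg C. Luminescence was read with Steady-Glo after 30 min at RT.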
p53 reactivation = qHTS assay for re-activators of p53 using a Luc reporter. hit rate 0.063% among 320,000. AID 504706, 2011. H1299 p53-A138V BP100-luciferase reporter, luminescence, 24 h. Potency, µM (top dose mostly 92.2 µM), for inactives: at the top dose activity change, positive = activation, hits mostly activators; note: potency is the fitted concentration of half-maximal effect; % of control where 0% means no effect; nearly all actives have a fitted effect of over 45% in size
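p53-null H1299 cells stably carrying temperature-sensitive p53-A138V and a BP100-luciferase reporter were pinned with compounds (4-point, 1:5 series) and held 24 hrs at 37 deg C. Luminescence was read 10 min after detection reagent.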
* marks the source's active call; other numbers are inactive results; ? = inconclusive; . = no result given. In the library only some 3.2% were active in any assay of this set; here they are far more common. Unless noted, calls come from the whole dose curve; as a rule, active = well fitted curve in the direction sought with a large enough effect; inconclusive = small, poorly fitted or top-dose-only effect, or another doubt; inactive = no such curve, though single readings can be large; an effect the other way counts as inactive or inconclusive.

SMILES	A549 viability	Nrf2 block	IL2 activator	BRCA1 expr act	Nrf2 ARE act	p53 reactivation
O=C(CCS(=O)(=O)Cc1ccccc1)Nc1ncc([N+](=O)[O-])s1	-10%	?	-3	8.9µM*	13µM*	7%
CCOC(=O)Cc1ccc(NC(=O)Nc2cccc(OCc3cc(=O)n4cc(C)ccc4n3)c2)cc1	9%	.	.	.	-1%	.
CN1/C(=C\C(=O)c2cccc([N+](=O)[O-])c2)Sc2ccccc21	0%	13%	0	2.2µM*	?	-6%
COc1ccccc1N(C)S(=O)(=O)c1ccc(C(=O)NCC(C)C)cc1	-6%	?	0	-23%	0%	-5%
O=C(Nc1nnc(-c2ccc(F)cc2)o1)c1ccc(S(=O)(=O)N2CCOCC2)cc1	-19%	9.2µM*	-3	-32%	2%	-14%
Cc1ccc(/C(N)=N/OC(=O)Cc2cccs2)cc1	-1%	?	-3	11µM*	3%	?
O=C(/C=C/c1cc(Br)ccc1F)OCC(=O)N1CCOCC1	-3%	-2%	1	-6%	11µM*	7%
O=C(NCCNc1ccnc2cc(Cl)ccc12)c1ccccc1F	-10%	18µM*	-1	-8%	4%	.
CCNC(=O)C1CCN(Cc2cc3ccccc3n2Cc2ccc(C)cc2)CC1	-9%	.	.	.	0%	.
O=C1/C(=C/c2ccco2)CCc2ccccc21	2%	9%	-2	36%	?	?
Cc1nn(CCOc2ccccc2)c(=O)n1-c1ccc(F)cc1	11%	?	1	13µM*	2%	17%
CCOc1ccc2nc(N3CCCC(C(=O)Nc4ccc(OC)cc4)C3)sc2c1 (configuration not stated)	-7%	23%	.	.	6%	.
CCOC(=O)c1c(C)[nH]c(CCC(=O)Nc2cc(Cl)ccc2OC)c1C	-2%	.	.	.	5%	.
CN(C(=O)c1cccc(NC(=O)Cc2ccc(NC(=O)C3CCCN(C(=O)CCc4ccccc4)C3)cc2)c1)C1CC1 (configuration not stated)	-3%	?	1	-24%	6%	.
C=CCNC(=S)Nc1ccc(Br)cc1F	0%	23µM*	-2	?	3%	?
Cc1cc(=O)[nH]c2nnc(-c3ccc(Br)cc3)n12	-1%	?	8	4µM*	0%	7%
COc1ccc(-c2oc3ccc(-c4cc(OC)c(OC)c(OC)c4)cc3c2C#Cc2ccccn2)cc1	-4%	-9%	-2	-4%	0%	-1%
CN(c1ccccc1)S(=O)(=O)c1cccc(NC(=O)c2ccc3ncsc3c2)c1	-21%	16µM*	2	-60%	-1%	-4%
N#Cc1ccc(-n2nnc3ccccc3c2=O)c([N+](=O)[O-])c1	0%	-11%	0	-26%	0%	.
COc1ccc(C)cc1NC(=O)CN(c1cc(C(F)(F)F)ccc1Cl)S(C)(=O)=O	2%	-30%	.	-14%	-1%	.
O=C(c1ccc(F)cc1F)C1CCN(c2ccc([N+](=O)[O-])cn2)CC1	-17%	23µM*	-4	-37%	1%	-1%
C/C(=N\NC(=O)c1cccs1)c1ccc2c(c1)OCO2	-4%	?	1	8.9µM*	4%	15%
Cc1cccc(/C(N)=N/OC(=O)CCc2ccccc2)c1	-2%	?	0	13µM*	5%	30%
COc1ccc(C(=O)NNC(=O)C(=O)Nc2ccc(C)c(Cl)c2)cc1	?	5.8µM*	-1	-5%	0%	-6%
COc1cc2c(s1)c1cnn(Cc3ccccc3F)c(=O)c1n2C	14%	-16%	.	.	.	.
SMILES	A549 viability	Nrf2 block	IL2 activator	BRCA1 expr act	Nrf2 ARE act	p53 reactivation
CCOc1ccc(CN(C)Cc2cc(=O)oc3c(C)c(C)ccc23)cc1OC	-16%	16µM*	-4	0%	3%	.
COc1ccc(NS(=O)(=O)c2ccc3oc(SC(C)C(N)=O)nc3c2)cc1 (configuration not stated)	-3%	23µM*	-4	-35%	3%	-1%
O=C(NCc1cccnc1)c1ccc(NS(=O)(=O)c2cccc([N+](=O)[O-])c2)cc1	0%	-6%	-5	-23%	3%	-5%
COc1ccc(OC)c(NC(=O)CSc2n[nH]c(-c3ccccc3Cl)n2)c1	-1%	.	.	.	5%	.
CCn1c(/C=C/c2ccccc2C)nc2ccccc2c1=O	6%	5%	-5	34%	27%	2%
CCNc1nc(NCc2ccccc2)nc(SCC(N)=O)n1	8%	-19%	-4	3%	1%	5%
COC(=O)c1scc(-c2ccc(C)cc2)c1S(=O)(=O)Nc1cc(Cl)ccc1C	0%	?	.	.	9%	.
O=C(Nc1ccc2c(c1)OCO2)c1cnc2n(c1=O)CCS2	4%	?	0	2.5µM*	0%	?
Cn1c(CNC(=O)CSc2n[nH]c(-c3ccccc3)n2)nc2ccccc21	?	.	.	.	4%	.
O=C(NCc1ccco1)c1ccc2c(c1)N(Cc1ccc(F)cc1)C(=O)c1ccccc1S2=O (configuration not stated)	-5%	-31%	.	-35%	9%	.
C=CCn1cccc(C(=O)Nc2ccc(SC)cc2)c1=O	1%	?	-5	58%	8%	10%
CNC(=S)N/N=C(\C)c1ccc(N2CCOCC2)cc1	3%	13%	0	8.9µM*	5%	?
COc1ccc(NC(=O)Nc2nnc(N3CCCC3)s2)cc1	2%	-13%	.	.	0%	.
COc1cccc2cc(C(=O)OCC(=O)N3CC(C)OC(C)C3)c(=O)oc12 (configuration not stated)	-3%	-6%	-1	-3%	16µM*	?
O=C(Cc1cccs1)Nc1ccc(-c2nc3ccccc3[nH]2)cc1	-4%	-28%	0	5.6µM*	10%	19%
O=S(=O)(c1ccc(NC(=S)N2CCOCC2)cc1)N1CCCCC1	.	.	-2	1%	0%	.
COc1cc2c(cc1OC)C1(NCC2)C(=O)Nc2ccccc21 (configuration not stated)	1%	-15%	-3	2%	-1%	-10%
C=CCOC(=O)c1[nH]c2c(c1C)C(=O)CC(c1cc(OC)c(OC)c(OC)c1)C2 (configuration not stated)	-30%	10µM*	-3	-26%	3%	-14%
COc1cccc(CNC(=O)c2ccc3c(c2)nc2n3CCC(C)C2)c1OC (configuration not stated)	1%	.	.	.	0%	.
Cc1ccc(NC(=O)c2cc(-n3cnnc3)ccc2Cl)cc1	?	-10%	1	-4%	-1%	-2%
O=C(NCC(c1cccnc1)N1CCN(c2ccccc2F)CC1)OCc1ccccc1 (configuration not stated)	-22%	21µM*	-1	-32%	1%	0%
O=c1[nH]c2cc([N+](=O)[O-])ccc2c2ccccc12	-2%	?	-4	3%	6%	.
